Screening data as filed in PubChem BioAssay.
LASV entry inh = inhibitors of Lassa virus binding or cell entry. Lassa virus pseudotype entry inhibition, cell reporter. Potency, µM (highest dose often 37.9 µM), without a hit: at the highest dose activity change, negative = inhibition, usual class: inhibitors. 300,000 compounds, 1.2% hits. AID 540256; calls by dose curve; tested in HEK293 cells; further: potency means the concentration at half of the fitted maximal effect; on the % scale 0 is the no-effect control and ±100 the full control effect; nearly all actives have a fitted effect of over 50% in size
Vaccinia mCherry = vaccinia inhibition (mCherry reporter); Vaccinia virus mCherry reporter infection, fluorescence; Potency, µM (top dose mostly 36.5 µM), inactives show at the highest dose activity change, negative = inhibition, actives largely listed as inhibitors; 310,000 compounds, 0.63% hits; calls by dose curve; tested in A549 cells; further: potency means the concentration at half of the fitted maximal effect; on the % scale 0 is the no-effect control and ±100 the full control effect; nearly all actives have a fitted effect of over 35% in size
CHX counter = counter-screen for Shiga toxin inhibitors: cycloheximide protein synthesis inhibition; 300,000 compounds, 12% hits; cell reporter, cycloheximide protein synthesis inhibition counterscreen; max response, %; in the data active means max response mostly above about 13%, no sharp cut-off; inactive means mostly below about 14%; further: read at 38.3 µM for the half of the compounds with a filed dose; 0% is about no effect
Marburg entry inh = Marburg virus entry inhibition. Marburg virus pseudotyped entry inhibition, cell reporter. Potency, µM (series often up to 37.8 µM), without a hit: at the highest dose activity change, negative = inhibition, actives largely listed as inhibitors. 300,000 compounds, 1.8% hits. AID 540276; calls by dose curve; tested in HEK293 cells; further: potency means the concentration at half of the fitted maximal effect; on the % scale 0 is the no-effect control and ±100 the full control effect
VACV Venus inh = vaccinia inhibition (Venus reporter); AID 720580; Vaccinia virus Venus reporter expression, fluorescence; Potency, µM (top dose mostly 36.5 µM), inactives show top-dose activity change, negative = inhibition, actives largely listed as inhibitors; 330,000 compounds, 0.46% hits; calls by dose curve; tested in A549 cells; further: potency means the concentration at half of the fitted maximal effect; on the % scale 0 is the no-effect control and ±100 the full control effect; nearly all actives have a fitted effect of over 30% in size
Shiga toxin inh = inhibitors of Shiga toxin in Vero cells; 290,000 compounds, 9.2% hits; Vero cells, Shiga toxin protein synthesis inhibition reporter; inhibition, % at 38.7 µM; in the data active means inhibition mostly above about 28%, no sharp cut-off; inactive means mostly below about 43%; further: 0% is about no effect
* hit, by the source's call; i = inactive; ? = inconclusive; · = no result shown; + = active, no number; [ ] = another dose, or the depositor's remark. Only a selection was taken, and hits are over-represented in it overall.

SMILES	LASV entry inh	Vaccinia mCherry	CHX counter	Marburg entry inh	VACV Venus inh	Shiga toxin inh
Cc1ccc(OCCOc2ccc(Br)cc2)c([N+](=O)[O-])n1	?	-5.2%	71.8*	7.5%	-25.5%	154.3*
Cc1nn(C(=O)c2c(-c3ccccc3)noc2C)c(C)c1N=Nc1cc(C(F)(F)F)cc(C(F)(F)F)c1	·	i	-2.4	·	-15.3%	26.4
COc1ccc(OC)c(CNc2ccc(F)c(Cl)c2)c1	2.4%	i	-2.2	-20.8%	-9.8%	-15.7
CCN(CC)c1ccc(NC(=O)CN2CCN(CC(=O)Nc3ccc(F)cc3)CC2)cc1	-5.8%	·	-3.2	-10.4%	-5.6%	-16.6
CCn1cc(CN2CCc3c([nH]c4ccccc34)C2c2ccc(F)c(OC)c2)c(C)n1 (stereo not drawn)	-0.2%[46.1 µM]	?	2.6	?	-14.0%	4.3
CC1=C(/C=C/c2ccccc2)CCN(C)C1	36.9%[14.3 µM]	-19.1%	32.6*	17.0%	-26.4%	47.5
CCCCC(CC)C(=O)Oc1ccc(O)c(C(C)(C)C)c1 (stereo not drawn)	10µM*	?	8.5	?	?	24.5
Cc1onc(-c2ccccc2Cl)c1C(=O)NCc1nc(-c2ccc(C(F)(F)F)cc2)no1	10µM*	?	1.4	?	-20.4%	9.7
C/C(=N/NC(=O)c1ccccn1)c1ccco1	?	-22.7%	3.4	?	-4.0%	22.9
CCOc1ccc(S(=O)(=O)Nc2cccc(-c3ccc(N4CCCCCC4)nn3)c2)cc1	·	·	24.8*	·	·	41.4*
O=S(=O)(c1ccc(Cl)cc1Cl)n1ccnc1	12.4%[46.1 µM]	-10.4%	·	-4.2%[46.1 µM]	-4.5%	·
Cc1ccc(S(=O)(=O)/N=C(/Nc2ccc(F)cc2F)c2ccccc2)cc1	·	·	0.5	·	·	21.2
Cc1ccc(NC(=O)/C(C#N)=C(\N)C(Cl)(Cl)Cl)nc1	?	-20.7%	38.1*	-20.0%[46.1 µM]	-9.7%	76.4*
COC(=O)C(CCSC)NC(=O)c1cc2c(n(-c3ccc(Cl)cc3)c1=O)CCCC2=O (stereo not drawn)	5.8%[46.1 µM]	-2.4%	·	3.3%[46.1 µM]	-3.0%	·
COc1ccc(N=c2sc3ccccc3n2C)cc1	?	i	40.9*	-14.4%	1.7%	50.5
Cc1c(C(N)=O)c(-c2ccccc2)nn1-c1ccccc1	20.7%	-11.6%	-1.0	24.5%	-7.6%	13.8
O=C(O)c1ccc(Cl)c(S(=O)(=O)N(Cc2ccccc2)c2ccc(Cl)cc2)c1	-29.3%[46.1 µM]	10.2%	-1.0	?	2.0%	8.1
COC(=O)c1ccc(NC(=O)CCNS(=O)(=O)c2cccc3nsnc23)cc1	10.7%[46.1 µM]	11.3%	·	-5.0%[46.1 µM]	3.5%	·
COCCn1c(SCc2ccc(Cl)cc2)nc2c1c(=O)[nH]c(=O)n2C	-22.8%	-25.3%	·	18.5%	-23.2%	·
CC1=C(C)/C(=N\OS(=O)(=O)c2ccccc2)C=CC1=O	?	?	-2.3	7.94µM*	?	-14.5
COC(=O)c1ccc(OCC(=O)NC2CCCCCC2)cc1	·	·	25.2	·	·	39.5*
O=C(CSc1nccn1Cc1ccccc1)Nc1ccc2c(c1)OCCO2	2.4%[46.1 µM]	i	·	·	-24.9%	·
Cc1ccc(S(=O)(=O)NCCc2nc3ccccc3[nH]2)cc1	-0.1%[46.1 µM]	-14.9%	1.3	-2.0%[46.1 µM]	-2.6%	-4.6
CC(C)N(C(=O)Cn1cc(SCC(=O)Nc2ccccc2C(F)(F)F)c2ccccc21)C(C)C	23.6%[46.1 µM]	-6.0%	·	·	-18.4%	·
CC1=NNC(=O)/C1=C\c1cn(-c2ccccc2)nc1-c1ccc(Cl)cc1	?	10µM*	1.9	?	8.91µM*	-8.1
SMILES	LASV entry inh	Vaccinia mCherry	CHX counter	Marburg entry inh	VACV Venus inh	Shiga toxin inh
Cc1csc(NC(=O)c2cc3c(C)nn(Cc4ccccc4Cl)c3s2)n1	-23.6%	-13.0%	41.7*	?	-24.5%	73.3
OC[C@H]1O[C@H](C#Cc2ccccc2)C=C[C@@H]1O	?	·	·	19.6%[14.2 µM]	·	·
Cc1cn([C@H]2C[C@H](O)[C@@H](/C=C/C(=O)NCc3cccc4ccccc34)O2)c(=O)[nH]c1=O	·	i	·	·	0.1%	·
CCOc1ccc(/C=C2\CCc3ccccc3C2=O)cc1	?	i	29.9*	?	-21.2%	70.7*
COc1cccc(-c2ccc(O)c(CNCc3cccc(OC)c3OC)c2)n1	·	-15.2%	·	·	-10.5%	·
COc1cccc(CNc2ccc3c(c2)CCC3)c1	4.2%	i	117.8*	-4.5%	-5.1%	153.4*
O=C(NCCN1C(=O)S/C(=C\c2ccc(F)cc2)C1=O)c1cccc(S(=O)(=O)N2CCOCC2)c1	1.4%	-29.1%	69.3*	-37.3%	-11.4%	+
Cc1ccc(NS(=O)(=O)c2cc(NC(=O)c3cc4c(s3)CCCC4)ccc2C)c(C)c1	-3.6%	-11.8%	-1.8	?	5.3%	22.3
Cc1ccc(C(=O)/C=C/Nc2cccc([N+](=O)[O-])c2)o1	?	-16.5%	64.3*	?	-21.0%	63.4*
Nc1ccc(C(=O)Oc2ccc([N+](=O)[O-])cc2)cc1	·	-6.0%	51.2*	·	-26.1%	104.6*
CCc1nnc(NC(=O)c2ccc3c(c2)C(=O)N(C(C)(C)C)C3=O)s1	-5.6%	·	17.1*	?	·	37.5
